# Measured potencies and affinities stand elsewhere. The source made the active and inactive calls. The rule behind the calls is not given here.
# Biological target: Kelch-like ECH-associated protein 1 (Homo sapiens) + Nuclear factor erythroid 2-related factor 2 (Homo sapiens) (UniProt Q14145+Q16236)
# Experiment: disruptors of Keap1 binding to Nrf2 peptide – biochemical, fluorescence polarization, cherry-picked samples, dose response (AID 588683);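 note: Kelch domain of Keap1 binding a fluorescein-labelled 9mer Nrf2 peptide; more negative means stronger inhibition of peptide binding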
# Kelch-like ECH-associated protein 1 (Homo sapiens) + Nuclear factor erythroid 2-related factor 2 (Homo sapiens), sequence (Q14145 whole entry, looked up, the tested form may be a part): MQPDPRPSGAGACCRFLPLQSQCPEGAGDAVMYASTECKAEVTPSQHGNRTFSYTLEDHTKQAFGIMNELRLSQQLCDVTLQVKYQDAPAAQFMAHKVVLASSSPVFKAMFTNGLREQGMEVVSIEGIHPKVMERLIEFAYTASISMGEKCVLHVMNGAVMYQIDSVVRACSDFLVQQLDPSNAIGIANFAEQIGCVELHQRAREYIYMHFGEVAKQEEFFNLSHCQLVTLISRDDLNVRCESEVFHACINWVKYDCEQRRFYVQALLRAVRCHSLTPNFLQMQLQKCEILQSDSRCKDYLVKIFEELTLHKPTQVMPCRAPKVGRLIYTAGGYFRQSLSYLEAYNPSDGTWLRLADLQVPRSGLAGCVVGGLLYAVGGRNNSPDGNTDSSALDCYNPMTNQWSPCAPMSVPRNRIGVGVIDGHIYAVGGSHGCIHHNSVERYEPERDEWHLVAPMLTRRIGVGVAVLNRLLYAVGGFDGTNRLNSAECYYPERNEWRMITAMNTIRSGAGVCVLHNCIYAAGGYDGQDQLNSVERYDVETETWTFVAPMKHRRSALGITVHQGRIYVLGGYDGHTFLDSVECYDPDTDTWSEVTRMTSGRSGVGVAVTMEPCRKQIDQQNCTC
# Kelch-like ECH-associated protein 1 (Homo sapiens) + Nuclear factor erythroid 2-related factor 2 (Homo sapiens), sequence (Q16236 whole entry, looked up, the tested form may be a part): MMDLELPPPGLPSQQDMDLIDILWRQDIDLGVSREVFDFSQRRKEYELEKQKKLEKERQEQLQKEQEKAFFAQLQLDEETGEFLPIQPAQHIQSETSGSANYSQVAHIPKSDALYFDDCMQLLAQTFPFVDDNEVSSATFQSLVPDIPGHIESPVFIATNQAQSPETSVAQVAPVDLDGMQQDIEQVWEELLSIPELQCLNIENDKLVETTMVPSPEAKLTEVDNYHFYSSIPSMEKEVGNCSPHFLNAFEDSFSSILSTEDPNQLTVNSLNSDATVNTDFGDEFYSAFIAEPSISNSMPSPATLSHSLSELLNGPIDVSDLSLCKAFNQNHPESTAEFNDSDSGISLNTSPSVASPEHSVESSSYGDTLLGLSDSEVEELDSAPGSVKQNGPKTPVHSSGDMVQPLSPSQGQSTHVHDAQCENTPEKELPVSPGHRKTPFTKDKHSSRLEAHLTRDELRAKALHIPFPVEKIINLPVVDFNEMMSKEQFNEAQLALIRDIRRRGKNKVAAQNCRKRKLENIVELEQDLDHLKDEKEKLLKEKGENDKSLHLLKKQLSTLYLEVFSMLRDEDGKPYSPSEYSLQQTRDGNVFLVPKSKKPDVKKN
row,Structure (SMILES),outcome
1,O=C1NC(=O)/C(=C/c2ccccc2Cl)N1,inactive
2,Cc1nn(-c2ccccc2Cl)c(Cl)c1/C=N/Nc1nc2ccccc2s1,inactive
3,O=C(Nc1ccccn1)C1CCN(S(=O)(=O)c2ccc3c(c2)OCCO3)CC1,inactive
4,O=C(COC(=O)c1ccc([N+](=O)[O-])s1)Nc1cccc(S(=O)(=O)NC2=NCCCCC2)c1,inactive
5,COc1ccc(-c2cc(C(F)(F)F)c3c(N)c(C(=O)NCCSC)sc3n2)cc1,inactive
6,CCSc1ncc(Cl)c(C(=O)Nc2ccccc2OC)n1,inactive
7,Clc1ccc(C2=CC(c3ccco3)n3ncnc3N2)cc1 (stereo not drawn),inactive
8,CC1=CC(=C2N=C(c3ccccc3)OC2=O)C=C(C)O1,inactive
9,CN(C)CCNC(=O)c1c(NC(=O)c2ccccc2)sc2c1CCCC2,inactive
10,C=CCn1cccc(C(=O)Nc2ccc(OC)c(Cl)c2)c1=O,inactive
11,Oc1cc(NCCN2CCOCC2)cc2cccnc12,inactive
12,Cc1cnc(NC(=O)Cc2ccc(S(=O)(=O)N3CCOCC3)s2)s1,inactive
13,O=C(NNC(=O)c1ccc(Br)o1)c1csc(N2CCOCC2)n1,inactive
14,O=C(NCc1ccc(Cl)cc1)c1cc(=O)[nH]c2ccccc12,inactive
15,O=C(NCc1cccc(F)c1)c1cccc2c1C(=O)c1ccc(N3CCCC3)cc1S2(=O)=O,inactive
16,CC(Sc1nc2ccccc2s1)C(=O)Nc1nnc(C(C)C)s1 (stereo not drawn),inactive
17,O=C(COC(=O)c1ccncc1)Nc1cccc2ccccc12,inactive
18,CCOc1ccc(C(=O)COC(=O)c2nn(CC)c(=O)c3ccccc23)cc1,inactive
19,CN(CC(=O)Nc1cc(C(F)(F)F)ccc1-n1cncn1)Cc1ccccc1N1CCOCC1,inactive

row,Structure (SMILES),outcome
1,CC1(C)CC(=O)C2=C(C1)OC1=C(C2)C(=O)CC(C)(C)C1,inactive
2,CCCCC(CC)C(=O)Oc1ccc(O)c(C(C)(C)C)c1 (stereo not drawn),inactive
3,CC(C)(C)c1cc[n+](-c2[nH]c(=O)sc2/C=N/NC([S-])=Nc2ccccc2)cc1,inactive
4,CCOc1ccc2noc3c2c1C(=O)c1ccccc1-3,inactive
5,O=C(C1=NN(c2ccccc2)C2C(=O)N(c3ccccc3)C(=O)C12)c1ccccc1 (stereo not drawn),inactive
6,N#Cc1c(SCC(=O)Nc2nncs2)sc2c(O)cc(=O)[nH]c12,inactive
7,CCN1CCN(S(=O)(=O)c2ccc(Cl)c(C(=O)NC3CCC(C)CC3)c2)CC1 (stereo not drawn),inactive
8,Nc1nc(SCC(=O)Nc2cc(C(F)(F)F)ccc2N2CCOCC2)n[nH]1,inactive
9,CC(=O)Nc1ccc2c(c1)N(C(=O)CN(C)C)c1ccccc1CC2,inactive
10,Cc1ccc(S(=O)(=O)NCC(=O)OCC(=O)Nc2ccc3c(c2)OCCO3)cc1,inactive
11,CCN(CC)c1ccc(C2Nc3cccc4cccc(c34)N2)cc1,inactive
12,Cc1nnc(NC(=O)c2ccc3c(c2)NC(=O)CS3)s1,inactive
13,CC(=O)Nc1ccc(NS(=O)(=O)c2ccc3c(c2)oc(=O)n3C)cc1,inactive
14,O=C(NNS(=O)(=O)c1ccc(F)cc1)c1ccc(O)cc1,inactive
15,Cc1cc(C)c2c(SC(C)C)nc(N)nc2n1,inactive
16,Cc1sc2ccccc2[n+]1CC(=O)c1ccccc1,inactive
17,Cc1cccc(NC(=O)CCN2CCCCC2)c1,inactive
18,Oc1ccc2c(c1)OCC1(O)Cc3cc(O)c(O)cc3C21 (stereo not drawn),inactive
19,NC(=O)C1CCN(C2=C(Cl)C(=O)c3ccccc3C2=O)CC1,inactive

# Source: PubChem BioAssay AID588683 (Broad Institute, 2011)
